Source: the supplement of paper PMC12494721
Counter-ions that a name gives are not always drawn.

Assays:
Settings in all cases: incubation time: 27 h, anaerobic, 37 °C;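 for the amine columns active = adjusted P below 0.05 in both replicates with a change the same way and a mean fold change under 0.8 or over 1.25; inactive = the rest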
[1] = tested on: Clostridium sporogenes DSM 1664; assay: growth (OD595) fold change vs plate DMSO controls (fold change (ratio)); higher = more growth
Summary of the method: (§1)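 To obtain OD, 595 nm absorbance readings were blank-subtracted, corrected for compound background using 20 µM compound solutions in water, and multiplied by a calibration factor of 5. They came from 96-well mGAM cultures grown anaerobically for 27 h at 37 °C and shaken before reading. Growth is the fold change relative to the median of plate DMSO controls. Two biological replicates were averaged, and fold changes above 1.5 were set to NA.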

Escherichia coli IAI1 [2] = assay: as above
Summary of the method: as §1

[3] = tested on: Klebsiella aerogenes DSM 30053; assay: as above
Summary of the method: as §1

[4] = tested on: Ruminococcus gnavus DSM 108212; assay: as above
Summary of the method: as §1

[5] = tested on: Klebsiella aerogenes DSM 30053; assay: fold change of Histamine concentration vs plate DMSO controls (fold change (ratio)); higher = more amine produced, active = hit call of the paper (significant change in both replicates, either direction)
Summary of the method: (§2)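 Anaerobic mGAM cultures of four gut bacterial strains were grown at 37 °C for 27 h in 80 µL wells, starting at OD 0.1 before 1:1 dilution. Compounds were at 20 µM final (sweeteners 50 µM). Whole cultures were extracted with cold acetonitrile/methanol containing 0.1% formic acid and centrifuged. Amines were quantified by LC–triple-quadrupole MS (dynamic MRM) against external calibration curves and drift-corrected within batch. Each value is the fold change versus plate DMSO controls, averaged over 2 biological replicates.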

[6] = tested on: Clostridium sporogenes DSM 1664; assay: fold change of Tryptamine concentration vs plate DMSO controls (fold change (ratio)); higher = more amine produced, active = hit call of the paper (significant change in both replicates, either direction)
Summary of the method: as §2

[7] = tested on: Ruminococcus gnavus DSM 108212; assay: as above
Summary of the method: as §2

Escherichia coli IAI1 [8] = assay: fold change of Putrescine concentration vs plate DMSO controls (fold change (ratio)); higher = more amine produced, active = hit call of the paper (significant change in both replicates, either direction)
Summary of the method: as §2

[9] = tested on: Klebsiella aerogenes DSM 30053; assay: as above
Summary of the method: as §2

Escherichia coli IAI1 [10] = assay: fold change of Cadaverine concentration vs plate DMSO controls (fold change (ratio)); higher = more amine produced, active = hit call of the paper (significant change in both replicates, either direction)
Summary of the method: as §2

[11] = tested on: Klebsiella aerogenes DSM 30053; assay: as above
Summary of the method: as §2

[12] = tested on: Ruminococcus gnavus DSM 108212; assay: fold change of 2-Phenylethylamine concentration vs plate DMSO controls (fold change (ratio)); higher = more amine produced, active = hit call of the paper (significant change in both replicates, either direction)
Summary of the method: as §2

Structure (SMILES)	growth [1]	growth (Escherichia coli IAI1 [2])	growth [3]	growth [4]	fold change of Histamine concentration [5]	fold change of Tryptamine concentration [6]	fold change of Tryptamine concentration [7]	fold change of Putrescine concentration (Escherichia coli IAI1 [8])	fold change of Putrescine concentration [9]	fold change of Cadaverine concentration (Escherichia coli IAI1 [10])	fold change of Cadaverine concentration [11]	fold change of 2-Phenylethylamine concentration [12]
COCCCC/C(=N\OCCN)c1ccc(C(F)(F)F)cc1 [Fluvoxamine maleate] (20 µM)	1.2	0.976	0.994	0.962	0.985 (inactive)	1.03 (inactive)	0.982 (inactive)	1.02 (inactive)	0.987 (inactive)	0.985 (inactive)	0.997 (inactive)	1.02 (inactive)
Cc1cnc(C(=O)NCCc2ccc(S(=O)(=O)NC(=O)NC3CCCCC3)cc2)cn1 [Glipizide] (20 µM)	1.11	0.966	1.04	1.08	0.94 (inactive)	1.01 (inactive)	0.99 (inactive)	0.989 (inactive)	0.998 (inactive)	0.973 (inactive)	1 (inactive)	1.03 (inactive)
CCN(CC)CCCC(C)Nc1c2ccc(Cl)cc2nc2ccc(OC)cc12 (stereo not given) [Quinacrine dihydrochloride hydrate] (20 µM)	1.09	1.03	0.892	1.36	1.03 (inactive)	1.1 (inactive)	1.07 (inactive)	1.03 (inactive)	0.928 (inactive)	0.982 (inactive)	0.996 (inactive)	1.08 (inactive)
Cn1cnc2c1c(=O)[nH]c(=O)n2C [Theobromine] (20 µM)	1.19	1	1.04	1.11	0.986 (inactive)	1.11 (inactive)	1.05 (inactive)	0.998 (inactive)	0.991 (inactive)	0.982 (inactive)	1 (inactive)	1.04 (inactive)
CCCN(CCC)CCc1cccc2c1CC(=O)N2 [Ropinirole hydrochloride] (20 µM)	1.07	0.95	0.961	1.02	1.08 (inactive)	1 (inactive)	1 (inactive)	0.952 (inactive)	1.02 (inactive)	0.978 (inactive)	0.986 (inactive)	1.02 (inactive)
C[C@@]12CC[C@@H]3[C@@](CC[C@H]4[C@@]3(C)CCC[C@@]4(C)C(=O)O)(CC1=O)C2 [Iso-Steviol] (50 µM)	1.08	0.954	1.03	1.09	1.02 (inactive)	0.905 (inactive)	1 (inactive)	0.992 (inactive)	1.02 (inactive)	0.963 (inactive)	1.02 (inactive)	0.996 (inactive)
O=C(NCCN1CCOCC1)c1ccc(Cl)cc1 [Moclobemide] (20 µM)	1.03	0.993	0.971	1.21	1.06 (inactive)	1.04 (inactive)	1.03 (inactive)	1 (inactive)	1.01 (inactive)	1.01 (inactive)	0.987 (inactive)	1.03 (inactive)
CC1=C(CC(=O)O)c2cc(F)ccc2/C1=C\c1ccc([S+](C)[O-])cc1 (stereo not given) [Sulindac] (20 µM)	1.15	1.08	1.02	1.3	0.931 (inactive)	1.04 (inactive)	1.03 (inactive)	1.02 (inactive)	0.951 (inactive)	0.995 (inactive)	1.02 (inactive)	1 (inactive)
CN1CCN(C2Cc3ccccc3Sc3ccc(Cl)cc32)CC1 (stereo not given) [Octoclothepin maleate salt] (20 µM)	0.962	0.98	0.941	0.931	1.01 (inactive)	1.05 (inactive)	0.848 (inactive)	1.06 (inactive)	1 (inactive)	1.1 (inactive)	0.99 (inactive)	0.992 (inactive)
O=C(CCCl)NCc1ccccc1 [Beclamide] (20 µM)	1.18	1.02	1	1.07	1.03 (inactive)	1.02 (inactive)	1.02 (inactive)	1.01 (inactive)	1.01 (inactive)	1.04 (inactive)	0.996 (inactive)	1.03 (inactive)
CCN[C@H]1C[C@H](C)S(=O)(=O)c2sc(S(N)(=O)=O)cc21 [Dorzolamide hydrochloride] (20 µM)	1.23	1.05	1.02	1.15	0.991 (inactive)	0.996 (inactive)	0.977 (inactive)	1.06 (inactive)	0.977 (inactive)	0.965 (inactive)	0.993 (inactive)	0.992 (inactive)
CCCCOc1cc(C(=O)OCCN(CC)CC)ccc1N [Benoxinate hydrochloride] (20 µM)	1.06	0.951	0.988	1.01	1.05 (inactive)	0.997 (inactive)	1.04 (inactive)	0.973 (inactive)	1.01 (inactive)	0.978 (inactive)	0.998 (inactive)	1.04 (inactive)
CC[N+](CC)(CC)CCC(O)(c1ccccc1)C1CCCCC1 (stereo not given) [Tridihexethyl chloride] (20 µM)	0.911	1	1.01	1.16	0.955 (inactive)	1.17 (inactive)	1.06 (inactive)	0.812 (inactive)	0.975 (inactive)	0.857 (inactive)	1.02 (inactive)	1.03 (inactive)
CN1CCN2c3ncccc3Cc3ccccc3C2C1 (stereo not given) [Mirtazapine] (20 µM)	1.09	1.01	1	1.11	0.963 (inactive)	1.12 (inactive)	1.06 (inactive)	0.964 (inactive)	0.983 (inactive)	0.984 (inactive)	1.02 (inactive)	1.04 (inactive)
CCCCNC(=N)NC(=N)N [Buformin] (20 µM)	1.02	0.988	0.986	1	1.03 (inactive)	1.05 (inactive)	0.934 (inactive)	1.01 (inactive)	1.01 (inactive)	1.03 (inactive)	1 (inactive)	0.915 (inactive)
COc1nc(C)nc(Cl)c1NC1=NCCN1 [Moxonidine] (20 µM)	1.05	0.991	0.981	1.01	1.07 (inactive)	1 (inactive)	1.04 (inactive)	1 (inactive)	1.01 (inactive)	1.01 (inactive)	0.991 (inactive)	1.07 (inactive)
Nc1nc(F)nc2c1ncn2[C@@H]1O[C@H](CO)[C@@H](O)[C@@H]1O [Fludarabine] (20 µM)	0.775	0.524	0.982	0.936	0.976 (inactive)	1.04 (inactive)	0.796 (active)	0.546 (inactive)	0.965 (inactive)	0.91 (inactive)	1.02 (inactive)	0.838 (inactive)
CCOC(=O)C1=C(C)NC(C)=C(C(=O)OCC)C1c1ccccc1/C=C/C(=O)OC(C)(C)C [Lacidipine] (20 µM)	1.03	0.928	0.929	1.12	1.13 (inactive)	0.849 (inactive)	0.944 (inactive)	0.962 (inactive)	1.03 (inactive)	1.01 (inactive)	0.979 (inactive)	0.955 (inactive)
CN1CCN(C2=Nc3cc(Cl)ccc3Nc3ccccc32)CC1 [Clozapine] (20 µM)	1.01	0.997	0.984	0.688	1.01 (inactive)	1.02 (inactive)	0.947 (inactive)	1.02 (inactive)	0.989 (inactive)	0.889 (inactive)	1 (inactive)	0.92 (inactive)
CCCCC1C(=O)N(c2ccccc2)N(c2ccccc2)C1=O [Phenylbutazone] (20 µM)	1.03	0.993	1.01	1.02	1.05 (inactive)	0.986 (inactive)	0.969 (inactive)	0.992 (inactive)	1.05 (inactive)	1.01 (inactive)	1.04 (inactive)	0.878 (inactive)
c1ccc2c(c1)-c1cccc3c1c-2cc1ccccc13 [Benzo[b]fluoranthene] (20 µM)	1.08	0.997	1.04	1	0.993 (inactive)	1.03 (inactive)	1.02 (inactive)	1 (inactive)	1.02 (inactive)	1.03 (inactive)	1.01 (inactive)	1.04 (inactive)
CCc1nc(N)nc(N)c1-c1ccc(Cl)cc1 [Pyrimethamine] (20 µM)	1.05	0.96	0.961	1.17	1.07 (inactive)	1.01 (inactive)	0.912 (inactive)	0.792 (inactive)	0.977 (inactive)	1.32 (active)	0.989 (inactive)	0.819 (inactive)
CCCCC(CC)CN1C(=O)[C@@H]2[C@H](C1=O)[C@@H]1C=C[C@H]2C1 (mixture of isomers) (20 µM)	1.03	1.02	1.06	1.02	0.925 (inactive)	0.978 (inactive)	1.05 (inactive)	0.993 (inactive)	0.987 (inactive)	1.02 (inactive)	1 (inactive)	1.06 (inactive)
CO[C@@]1(NC(=O)Cc2cccs2)C(=O)N2C(C(=O)O)=C(COC(N)=O)CS[C@@H]21 [Cefoxitin sodium salt] (20 µM)	0	0.00646	1.45	0	1.21 (inactive)	0.0449 (active)	0.0768 (active)	0.153 (active)	1.09 (inactive)	0.623 (active)	1.11 (inactive)	0.0566 (active)
Cc1cccc(C)c1OCC(C)N (stereo not given) [Mexiletine hydrochloride] (20 µM)	0.941	1.02	1.15	0.936	0.934 (inactive)	0.991 (inactive)	1.02 (inactive)	0.985 (inactive)	0.998 (inactive)	1.03 (inactive)	1.02 (inactive)	1.07 (inactive)
